Bioassay records: PubChem, several laboratories
Hits are enriched below; roughly 32% of the tested compounds scored in any of these assays.
CYP2C19 inhib: blocks human cytochrome P450 2C19 | AID 778 | inhibition, % at 5 µM | CYP2C19 Supersomes, luciferin-H EGE luminescence, 30 min | 21% of 96,000 active;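 active means CYP2C19 inhibition above a set limit at 5 µM in the primary screen, cut at about 50% in these data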;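 further: plate controls were negative control wells for no effect and 2.5 mM tranylcypromine positive control for full effect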
Target sequence (P33261 whole entry, looked up): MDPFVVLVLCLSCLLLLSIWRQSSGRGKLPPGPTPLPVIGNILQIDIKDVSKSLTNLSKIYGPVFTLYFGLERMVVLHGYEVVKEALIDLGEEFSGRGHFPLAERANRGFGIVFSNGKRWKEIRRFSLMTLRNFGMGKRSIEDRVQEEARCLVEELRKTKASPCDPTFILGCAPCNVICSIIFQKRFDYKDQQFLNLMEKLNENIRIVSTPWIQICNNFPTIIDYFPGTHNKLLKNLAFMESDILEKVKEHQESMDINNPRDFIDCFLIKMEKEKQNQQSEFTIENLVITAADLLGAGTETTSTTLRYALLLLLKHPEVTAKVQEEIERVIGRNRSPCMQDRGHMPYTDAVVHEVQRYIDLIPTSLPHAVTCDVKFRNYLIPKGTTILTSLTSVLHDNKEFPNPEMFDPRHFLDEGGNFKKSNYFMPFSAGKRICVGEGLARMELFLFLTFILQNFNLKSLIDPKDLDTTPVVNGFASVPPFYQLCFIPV
CYP2C9 activ: activators of human CYP2C9 | P11712 | recombinant CYP2C9, luciferin-H conversion, luminescence; active compounds read high; factor 1 = untreated enzyme, 0 = blocked | activation factor at 5 µM | 1.4% of 96,000 active | AID 1024;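 active means activation factor of 2 or more for CYP2C9 at a 5 µM dose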;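 further: 0 = sulfaphenazole-blocked wells and 1 = vehicle-only wells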
CYP2C19 activ: cytochrome P450 2C19 (human) activation. recombinant CYP2C19, luciferin-H EGE luminescence; active compounds read high; 0 = fully inhibited enzyme, 1 = untreated enzyme. P33261. 96,000 tested, under 10 active. activation factor at 5 µM;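 active means activation factor of at least 2 at 5 µM in the primary screen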;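 further: 0 = wells with 2.5 mM tranylcypromine and 1 = vehicle-only wells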
CYP2C9 inh: blocks human cytochrome P450 2C9. CYP2C9 Supersomes, luciferin-H conversion, luminescence. inhibition, % at 5 µM. 20% of 96,000 active. AID 777;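 active means blocking of liver enzyme CYP2C9 beyond about 50% at 5 µM, limit read from the data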
PostGolgi yeast: growth inhibition of a yeast mutant, post-Golgi transport screen; post-Golgi transport phenotypic cell assay; AID 739; inhibition, % at 10 µM; 0.9% of 98,000 active;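 further: yeast cells grown in 1536-well plates; yeast grown about 18 h at 30C before absorbance read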
PostGolgi ctrl: inhibits growth of the yeast control strain; 5% of 98,000 active; efflux-deficient yeast background strain, growth absorbance A615, 16 h; inhibition, % at 10 µM
An asterisk follows results filed as active; · = no result shown. Unless noted, no stated cut-off is given here; in the data, active means inhibition above about 30%; inactive means the rest.

SMILES	CYP2C19 inhib	CYP2C9 activ	CYP2C19 activ	CYP2C9 inh	PostGolgi yeast	PostGolgi ctrl
CSc1nc2ccc(S(=O)(=O)N3CCCC3)cc2s1	99*	0.5	0	53*	-5	-2
COC(=O)C1=C(C)N(C)C(=O)NC1c1cc(Cl)cc(Cl)c1OC (configuration not stated)	40	0.7	0.6	31	-7	4
CCOC(=O)N1CCC(NC(=O)c2ccc(CS(=O)(=O)c3ccc(OC)cc3)o2)CC1	-3	0.1	1	93*	-2	8
O=[N+]([O-])/C=C/c1cn(Cc2ccc(F)cc2)c2ccccc12	46	0.9	0.5	13	36*	80*
COc1cc(CO)cc(-c2cc(CO)cc(OC)c2OC)c1OC	11	1	0.9	4	1	5
CN(C(=O)CCc1nc2ccccc2s1)c1ccccc1	70*	1	0.3	1	-2	21
CN1CCN(c2ccc([N+](=O)[O-])cc2C(=O)c2ccc(Cl)cc2)CC1	58*	0.9	0.4	14	-18	27
O=C(c1cccs1)n1nc(-c2ccccc2)nc1NCc1ccc(F)cc1	4	0.8	1	22	-10	3
Cc1cccc(N2C(=O)CC(N3CCC(c4nc5ccccc5[nH]4)CC3)C2=O)c1 (configuration not stated)	-6	1	1.1	-4	-4	6
CN(CC(=O)NCc1cccs1)S(=O)(=O)c1cccc2cccnc12	22	2.4*	0.8	-138	9	7
COc1cc(S(=O)(=O)N2CCOCC2)ccc1NC(=O)COC(=O)c1ccccn1	4	0.8	1	20	6	4
COc1cc(S(=O)(=O)N2CCN(C)CC2)c(OC)cc1Br	8	1.4	0.9	-36	-2	-7
O=C(Nc1ccccc1)OCC1CCCN2CCCCC12 (configuration not stated)	-11	1.4	1.1	-39	7	5
COCCCNCC(=O)Nc1ccc(OC(F)(F)F)cc1	·	·	·	·	9	42*
Cc1ccc(/C([O-])=C(/C(=S)NCc2ccco2)[n+]2ccccc2)cc1	24	0.7	0.8	25	-2	-2
CN(C)C(CNC(=O)CCCc1c[nH]c2ccccc12)c1ccco1 (configuration not stated)	29	1.3	0.7	-30	4	7
O=C1CC(N(Cc2ccc3c(c2)OCO3)C(=O)Nc2ccc(F)cc2)C(=O)N1c1ccccc1 (configuration not stated)	13	1	0.9	3	2	4
CCC1CCCCN1CCCNC(=O)c1cn(CC(C)C)c(=O)c2cc(OC)c(OC)cc12 (configuration not stated)	-14	1	1.1	-1	4	8
CC(C)N1C(=O)C2ON(c3ccccc3)C(c3cccs3)C2C1=O (configuration not stated)	48	0.7	0.5	34	0	6
CCC(c1nnnn1Cc1ccco1)N(Cc1ccccc1OC)Cc1cc2cc(C)ccc2[nH]c1=O (configuration not stated)	49	0.5	0.5	51*	-5	5
CCOC(=O)c1c(NC(=O)CSc2nnc(-c3ccccc3C)n2C)sc(C(C)=O)c1C	84*	0.1	0.2	95*	-3	19
COc1ccc(NC(=O)c2ccccc2NC(=O)CSc2ccc(Cl)cc2)cc1	62*	0.4	0.4	62*	15	-11
Cc1nn(C)cc1C1C2=C(CC(C)(C)CC2=O)OC2=C1C(=O)CC(C)(C)C2	·	·	·	·	-2	-15
Cc1oc2cc(O)ccc2c(=O)c1Oc1ccccc1	27	2*	0.7	-100	-7	1
CC(=O)c1c(C)[nH]c(C(=O)OCC(=O)Nc2cc(C(F)(F)F)ccc2N2CCOCC2)c1C	35	0.4	0.7	58*	5	1
SMILES	CYP2C19 inhib	CYP2C9 activ	CYP2C19 activ	CYP2C9 inh	PostGolgi yeast	PostGolgi ctrl
COc1ccc(S(=O)(=O)Cc2ccc(C(=O)NCCCN(C)c3ccccc3)o2)cc1	47	0	0.5	98*	-2	3
O=C1c2ccccc2C(=O)N1CC1c2ccccc2CCN1C(=O)C1CCCCC1 (configuration not stated)	73*	0.7	0.3	27	13	6
CC(c1nnc(SCC(=O)N2CC(=O)Nc3ccccc32)n1Cc1ccccc1)N(C)C (configuration not stated)	20	0.7	0.8	28	-2	13
CC1=C(C(=O)OC2CCCCCCC2)C(c2cccc(O)c2)NC(=O)N1 (configuration not stated)	81*	0.2	0.2	81*	-5	13
O=C(CN1C(=O)c2ccccc2C1=O)Nc1sc2c(c1C(=O)NCC1CCCO1)CCC2 (configuration not stated)	-9	0.9	1.1	8	-1	4
C#CCONC(=O)c1cc(OCC(F)(F)F)ccc1OCC(F)(F)F	61*	0.8	0.4	21	-5	-1
Cc1ccc(/C=N/NC(=O)CSc2nc3ccccc3n2C)s1	18	1.5	0.8	-50	-5	-4
CCn1c(=O)c2c(nc3n2CCCN3CCc2ccccc2)n(C)c1=O	14	0.8	0.9	23	3	12
CNC(=S)NN(c1ccccc1)c1ccccc1	78*	0.9	0.2	8	-1	10
CCOC(=O)N1CCN(c2ncnc3c2[nH]c2ccc(F)cc23)CC1	60*	0.5	0.4	49	-2	7
COC(=O)[C@H](CCSC)NC(=O)Nc1ccc(C(C)C)cc1	5	1.1	0.9	-9	-5	-2
Cc1cccc(-n2nc([N+](=O)[O-])c(=NCc3cccnc3)n2O)c1	60*	0.7	0.4	34	3	0
Cc1cc(C)n(CC(O)Cn2ccc3ccccc32)n1 (configuration not stated)	72*	0.6	0.3	41	-1	4
COC(=O)[C@H](CCSC)NC(=O)Nc1ccc(OC)cc1OC	15	1.2	0.9	-24	4	9
CCOC(=O)c1ccc(N2C(=O)CC(N3CCOCC3)C2=O)cc1 (configuration not stated)	-4	0.9	1	8	-5	4
CCOc1ccc(NS(=O)(=O)c2ccc3[nH]cc(C(=O)NCC4CCCO4)c(=O)c3c2)cc1 (configuration not stated)	·	·	·	·	3	1
O=c1c2ccccc2c(C=NCCc2ccccc2)c(O)n1Cc1ccccc1	48	0.2	0.5	77*	11	10
COc1ccc(C(=O)CSc2nc3nc(C)cc(C)n3n2)cc1OC	46	0.8	0.5	20	-3	-1
CCOc1ccccc1N(CC(=O)N1CCOCC1)S(=O)(=O)c1ccc(SC)cc1	29	0.6	0.7	39	23	13
NC(=O)c1cc(Cl)cn(-c2ccccc2)c1=O	-25	1.3	1.3	-26	4	1
COC(=O)CSc1cc(C(F)(F)F)nc(-c2ccccn2)n1	-13	1.1	1.1	-5	15	0
CCC(C)C(=O)Nc1nc(C)c(-c2csc(Nc3ccccc3OC)n2)s1 (configuration not stated)	27	0.4	0.7	63*	-4	4
